In the library only some 19% were active in any assay of this set; here they are far more common.
HepG2 viability = qHTS for Inhibitors of TGF-b: Cytotox Counterscreen | HepG2 CAGA-GFP viability, ATP luminescence, 18 h | AID 588856, 2011 | 410,000 tested, 0.76% active | Potency, µM (top dose mostly 46.1 µM), inactives show top-dose activity change, negative = cytotoxicity, actives largely listed as cytotoxic; further: potency means the concentration at half of the fitted maximal effect
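HepG2 CAGA-GFP cells (1000/well, DMEM with 1% FBS) received compound, then TGF-beta at 500 pg/mL final, and were incubated 18 hours at 37 degrees C. Viability was read by CellTiter-Glo luminescence. Media-only wells were set as complete cell-killing and DMSO as no toxicity.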
TDP1 block = qHTS Assay for Inhibitors of Tyrosyl-DNA Phosphodiesterase (TDP1). Tyrosyl-DNA phosphodiesterase 1 (Homo sapiens), Q9NUW8. recombinant TDP1, AlphaScreen DNA substrate cleavage. Potency, µM (series often up to 130 µM), for the others: top-dose activity change, negative = inhibition, most hits filed as inhibitors. 350,000 tested, 0.28% active; further: potency means the concentration at half of the fitted maximal effect; on the % scale 0 is the no-effect control and ±100 the full control effect; nearly all actives have a fitted effect of over 40% in size
Target sequence (Q9NUW8 whole entry, looked up): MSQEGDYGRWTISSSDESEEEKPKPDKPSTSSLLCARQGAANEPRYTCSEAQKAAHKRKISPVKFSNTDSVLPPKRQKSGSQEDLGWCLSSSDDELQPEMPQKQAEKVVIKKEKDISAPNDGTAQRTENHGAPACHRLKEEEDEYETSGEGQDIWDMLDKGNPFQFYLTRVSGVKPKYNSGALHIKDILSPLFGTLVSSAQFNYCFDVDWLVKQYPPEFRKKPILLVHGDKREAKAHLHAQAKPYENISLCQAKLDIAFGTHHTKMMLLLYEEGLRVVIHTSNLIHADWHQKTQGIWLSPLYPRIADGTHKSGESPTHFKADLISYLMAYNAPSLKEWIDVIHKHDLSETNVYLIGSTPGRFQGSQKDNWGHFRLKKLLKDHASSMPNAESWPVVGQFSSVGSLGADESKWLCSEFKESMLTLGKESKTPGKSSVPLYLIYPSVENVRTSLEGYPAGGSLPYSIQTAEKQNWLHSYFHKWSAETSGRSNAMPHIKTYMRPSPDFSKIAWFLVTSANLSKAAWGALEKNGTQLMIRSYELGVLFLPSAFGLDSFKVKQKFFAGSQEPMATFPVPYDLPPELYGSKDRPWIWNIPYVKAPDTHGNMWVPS
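AlphaScreen read-out: signal falls as enzyme removes the 3' tyrosine-FITC from a 5'-biotinylated DNA oligo (15 nM, 5 min, RT). Enzyme was E. coli-made recombinant Tdp1 at 1 nM, exposed to compound for 15 min beforehand; beads 10 ug/ml, 10 min.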
DT40 TDP1 CPT = qHTS for Inhibitors of human tyrosyl-DNA phosphodiesterase 1 (TDP1): qHTS in cells in presence of CPT. Potency, µM (titrated, usually from 46.2 µM), for inactives: at the highest dose activity change, negative = growth inhibition, usual class: inhibitors. chicken DT40 Tdp1-/-;hTDP1 cells + 20 nM CPT, ATP luminescence, 48 h. 420,000 tested, 12% active. AID 686979, 2013; further: potency means the concentration at half of the fitted maximal effect; on the % scale 0 is the no-effect control and ±100 the full control effect; nearly all actives have a fitted effect of over 55% in size
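Chicken DT40 Tdp1-/- cells stably complemented with human TDP1 were seeded at 400 cells/well in medium containing 20 nM camptothecin, exposed to pin-transferred compounds, and grown at 37 °C for at least 48 hr. Viability was read as ATP luminescence.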
DT40 TDP1 no CPT = qHTS for Inhibitors of human tyrosyl-DNA phosphodiesterase 1 (TDP1): qHTS in cells in absence of CPT. DT40 Tdp1-/- hTDP1 cells, no CPT, ATP luminescence, 48 h. Potency, µM (series often up to 46.2 µM), inactives show at the top dose activity change, negative = growth inhibition, hits mostly inhibitors. 420,000 tested, 15% active. AID 686978, 2013; further: potency means the concentration at half of the fitted maximal effect; on the % scale 0 is the no-effect control and ±100 the full control effect; nearly all actives have a fitted effect of over 55% in size
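Compound effects on proliferation are scored in DT40 Tdp1-/-;hTDP1 cells in the absence of CPT. ATP levels (CellTiter-Glo luminescence) are recorded after a ≥48 hr, 37 °C incubation.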
IL1B secr inh = qHTS for Inhibitors of Inflammasome Signaling: IL-1-beta AlphaLISA Primary Screen. THP-1 LPS/ATP IL-1B secretion, AlphaLISA, 16 h; hits give low values. AID 743279, 2014. 360,000 tested, 4.7% active. activity change, % at 57.5 µM; in the data active means activity change below about -50%; inconclusive means mostly about -30% to -49%; further: on the % scale 0 is the no-effect control and ±100 the full control effect
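THP-1 cells pretreated 1 hr with compounds (up to 57.5 uM final), then stimulated with LPS (250 ng/mL final) plus ATP (1.25 mM final); secreted IL-1B measured by AlphaLISA after 16 hr, decreased signal indicating inhibition.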
TGFb SMAD3 inh = qHTS for Inhibitors of TGF-b; HepG2 CAGA-GFP TGF-b/SMAD3 reporter, GFP fluorescence, 18 h; TGF-beta stimulated, 500 pg/mL final; Potency, µM (titrated, usually from 46.1 µM), for the others: at the top dose activity, negative = inhibition, actives largely listed as inhibitors; 410,000 tested, 1.2% active; AID 588855, 2011; further: potency means the concentration at half of the fitted maximal effect; on the % scale 0 is the no-effect control and ±100 the full control effect; nearly all actives have a fitted effect of over 65% in size
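Smad-responsive CAGA-GFP expression was quantified in HEPG2 cells exposed to compounds and 500 pg/mL final TGF-beta for 18 h at 37 degrees C; unstimulated wells defined full inhibition.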
* hit, by the source's call; ? = inconclusive; nt = no result given; ! = a repeat was not active; [ ] = remark or other dose. Unless noted, the call rests on the fitted dose curve; in most records, active means well fitted curve in the direction sought with a large enough effect; inconclusive means small, poorly fitted or top-dose-only effect, or another doubt; inactive means no such curve, though single readings can be large; an effect the other way counts as inactive or inconclusive.

SMILES	HepG2 viability	TDP1 block	DT40 TDP1 CPT	DT40 TDP1 no CPT	IL1B secr inh	TGFb SMAD3 inh
Cc1ccc(OCCOc2cccc(C=C3C(=O)NC(=O)NC3=O)c2)cc1	0.2%	nt	?	18.4µM*	-5.4	-0.5%
CO[C@H]1C=C2CCN(C)[C@@H]2[C@@H]2c3cc4c(cc3C(=O)O[C@H]21)OCO4	nt	10.8%[21 µM]	nt	nt	nt	nt
CC(CC(C#N)(c1ccccc1)c1ccccc1)N(C)C (stereo not drawn)	-18.3%	0.8%	?	?	-17.2	1.9%
Brc1ccc2c(c1)CN(CC1CCCCC1)Cc1cnnn1-2	-38.5%	nt	?	?	-18.8	-8.2%
CC1Cc2ccccc2N1C(=O)COC(=O)c1ccc(Cl)nc1 (stereo not drawn)	27.3%	-5.1%	12.8%	-3.8%	25.0	24.2%
COC(=O)c1ccccc1NC(=O)c1cccn(Cc2cccc(Cl)c2)c1=O	-29.3%	0.0%	?	18.4µM*	nt	?
COc1ccc(-c2coc3c(C(=O)Nc4cc(OC)c(OC)c(OC)c4)cccc23)c(C)c1	-17.0%	nt	4.11µM*	3.66µM*	-22.0	-0.3%
Oc1ccc(Cl)cc1Cc1ccccc1	-28.6%	2.1%	30.6µM*	21.7µM*	12.1	?
CN(Cc1ccccc1)C(=O)c1cccc(NC(=O)Cc2ccc([N+](=O)[O-])cc2)c1	-16.3%	2.4%	23.1µM*	14.6µM*	?	?
C[C@]12CCC3C(CC[C@H]4C[C@@H](O)[C@H](O)C[C@]34C)C1CC[C@@H]2O (stereo partly drawn)	-5.8%	1.1%	-15.7%	-11.2%	17.0	11.6%
COC(=O)[C@]12CCC(C)(C)C[C@H]1[C@H]1C(=O)C=C3[C@@]4(C)C=C(C#N)C(=O)C(C)(C)[C@@H]4CC[C@@]3(C)[C@]1(C)CC2	nt	nt	1.19µM*	1.06µM*	nt	nt
Cc1cc(C(=O)Nc2ccccc2)nn1C(C)(C)C	-62.6%	9.6%	-0.8%	-28.1%	-4.3	-5.9%
COc1ccc2c(c1)CCc1c(C(=O)Nc3c(C)nn(Cc4ccccc4C)c3C)noc1-2	-29.9%	4.5%	23.1µM*	10.3µM*	nt	12.6µM*
COc1ccc(Cn2c(N)c(C(=O)NCc3ccco3)c3nc4ccccc4nc32)cc1	-57.7%	-6.4%	?	?	?	?
O=C(Nc1cccc(C(=O)Nc2cc(C(=O)Nc3ccc([S+](=O)([O-])[O-])c4cc([S+](=O)([O-])[O-])cc(SOOO)c34)ccc2F)c1)Nc1cccc(C(=O)Nc2cc(C(=O)Nc3ccc([S+](=O)([O-])[O-])c4cc([S+](=O)([O-])[O-])cc([S+](=O)([O-])[O-])c34)ccc2F)c1	nt	2.24µM*	nt	nt	nt	nt
Cn1cc(C=C(C#N)C#N)c2ccccc21	-2.8%	-2.6%	7.4%	12.0%	-3.1	52.7%
CN1CC(C(=O)c2ccc(F)cc2)C(c2c(F)cccc2Cl)C1 (stereo not drawn)	-15.2%	-2.7%	-21.9%	-9.9%	-22.4	-28.9%
C#CCN(C)[C@@H](C)Cc1ccccc1	nt	5.1%[21 µM]	nt	nt	nt	nt
CS(=O)c1ccc(-c2nc(-c3ccc(F)cc3)c(-c3ccncc3)[nH]2)cc1 (stereo not drawn)	nt	13.4%	29.9µM*!	15µM*	nt	nt
Cc1nn(Cc2ccc(Cl)cc2Cl)c(Cl)c1C(=O)O	-8.2%	-2.6%	-7.2%	9.0%	7.7	3.3%
Cc1c(C(=O)c2cccc3ccccc23)c2cccc3c2n1[C@H](CN1CCOCC1)CO3	-44.7%	-5.8%[56.1 µM]	2.91µM*!	4.61µM*!	-27.3	?
CC(Cc1ccccc1)NC(=O)/C=C/c1ccc(Cl)cc1 (stereo not drawn)	-6.6%	-0.6%	?	?	-54.3*	-2.8%
CCCCC1(CN2CCCC2=O)C(=O)NC(=O)NC1=O	-3.4%	0.0%	10.2%	-4.3%	7.2	-11.4%
O=c1[nH]c2ccccc2n1C1CCN(Cc2ccc(-c3nc4ccccc4nc3-c3ccccc3)cc2)CC1	nt	nt	11.6µM*	14.6µM*	0.0	nt

Assay outcomes: PubChem, National Center for Advancing Translational Sciences (NCATS)
